According to PubChem BioAssay AID374 (University of Pittsburgh Molecular Library Screening Center, 2006):
The campaign covered roughly 65,000 compounds. About 100 (0.15%) were called active.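 Rule for the calls: active = inhibition above about 50% (limit read from the data); inconclusive = inhibition over screen mean plus 3 SD, below that limit; inactive = the rest.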 Many of the other results were omitted from the sample, so actives are more common in it than they were.

Each compound was assayed against Dual specificity protein phosphatase 1 (Homo sapiens) (UniProt P28562) (assay: MKP-1 phosphatase inhibitors, primary screen, biochemical, in vitro (AID 374;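 note: 0% = DMSO max control wells and 100% = wells with enzyme stopped by NaOH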)). Conditions: recombinant MKP-1, OMFP hydrolysis fluorescence; hits give high values;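 compounds tested at a single concentration somewhere between 10 and 100 µM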.
Chain of Dual specificity protein phosphatase 1 (Homo sapiens) (P28562 whole entry, looked up): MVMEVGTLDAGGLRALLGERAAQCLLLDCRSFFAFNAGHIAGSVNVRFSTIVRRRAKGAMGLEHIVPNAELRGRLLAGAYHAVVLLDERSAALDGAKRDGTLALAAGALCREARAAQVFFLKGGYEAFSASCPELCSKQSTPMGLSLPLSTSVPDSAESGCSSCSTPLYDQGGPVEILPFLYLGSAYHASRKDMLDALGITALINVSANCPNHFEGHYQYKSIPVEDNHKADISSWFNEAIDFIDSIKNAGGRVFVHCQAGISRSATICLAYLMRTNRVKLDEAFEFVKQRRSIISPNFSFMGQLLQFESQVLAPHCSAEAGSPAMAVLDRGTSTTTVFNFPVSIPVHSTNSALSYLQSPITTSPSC

inhibition, inactive:
COC(C)(C)[C@]12CC(O)(C(C)C)ON1[C@H]1CCCCC1N2O (stereo not given in full) -23.5%
Cc1cc(C)c2c(c1)cc(C)c1nnc(SCC(=O)Nc3cc(C)on3)n12 8.08%
Cn1c(SCC(=O)c2cccs2)nnc1-c1ccco1 0.18%
CC(=O)OCc1cc(=O)n(C)c(=O)n1C 15.5%
COc1ccccc1NC(=O)C1=C(C)NC2=C(C(=O)CCC2)C1c1ccc(C)o1 (stereo not given) 11.7%
Cc1cccc(C)c1NC(=O)N1CC=C(n2c(=O)[nH]c3ccccc32)CC1 -1.96%
O=C(Oc1cccnc1)c1cc2ccccc2oc1=O 10.3%
Nn1c(SCC(=O)NC(=O)NC2CCCC2)nnc1-c1ccccc1F -5.68%
CCOC(=O)N1CCN(CC(=O)c2c(C)[nH]c3ccccc23)CC1 1.62%
Cc1nnc(NC(=O)CSc2nccn2-c2cccc(C)c2C)s1 -0.12%
CCCc1[nH]nc2c1C(c1c(C)nn(-c3ccccc3)c1Cl)C(C#N)=C(N)O2 (stereo not given) -4.58%
O=C(Nc1ccccc1)N(Cc1cccnc1)Cc1ccco1 19.6%
CC(C)[C@H](NC(=O)Nc1ccc(S(N)(=O)=O)cc1)C(=O)O -4.12%
O=C(NCc1ccco1)c1cc(-c2cccnc2)nc2ccc(Cl)cc12 18.9%
O=C(Cn1nnc(-c2ccc(CN3CCOCC3)cc2)n1)NC1CCCCC1 -10.1%
CC1=NC2(CCCc3c2no[n+]3[O-])N(O)C1(C)C (stereo not given) 10.4%
Cc1ccc(C(C(=O)NCc2ccco2)N(CC2CCCO2)C(=O)Cn2nnc3ccccc32)cc1 (stereo not given) 4.86%
CCOc1ccc2nc(SC(CC)C(=O)Nc3cc(C)on3)sc2c1 (stereo not given) 2.57%
CCc1ccccc1N(CC(=O)NCCSCc1ccco1)S(C)(=O)=O -0.33%
CCC(=O)Nc1ccccc1N1CCN(S(C)(=O)=O)CC1 6.41%
COCCOC(=O)C1=C(C)N=c2s/c(=C\c3cccs3)c(=O)n2C1c1cccs1 (stereo not given) -3.72%
CC1CCCCN1CC(=O)NCc1ccc2c(c1)OCO2 (stereo not given) 11.8%
CC1=NCCN1S(=O)(=O)c1ccc(Br)c(C)c1 -0.35%
Cc1ccc(CNC(=O)C2CCCN(S(C)(=O)=O)C2)cc1 (stereo not given) 4.5%
O=C(Nc1cccnc1)c1noc2c1CCCCC2 -9.22%
CCOc1ccc(C(=O)NC2CCN(S(=O)(=O)CC)CC2)cc1 -10.3%
COc1ccccc1C1/C(=C(/O)c2ccc(C)cc2)C(=O)C(=O)N1Cc1ccco1 (stereo not given) 22.9%
Cc1ccc(-c2noc(CCC(=O)Nc3ccccc3N3CCN(C)CC3)n2)cc1 -3.7%
O=C(CCS(=O)(=O)Cc1ccccc1F)NCCCN1CCCCC1 5.21%
Cc1cc(C(=O)OCC(=O)NCc2ccco2)c(C)n1-c1ccccc1 8.87%
COc1ccc(S(=O)(=O)N2CCCC(C(=O)Nc3ccc(NC(=O)c4ccccn4)cc3)C2)cc1 (stereo not given) 32.2%
CCn1c(Cc2ccccc2)nnc1SCc1nc2ccccc2c(=O)[nH]1 7.32%
COCCCNC(=O)CSc1nc2ccc(N3CCOCC3)cc2c(=O)n1CCc1ccccc1 25.1%
CCC1CCCCN1CCCNC(=O)Cn1nc(-c2ccccc2)ccc1=O (stereo not given) 0.39%
c1csc(CN2CCN(Cc3cccs3)C2c2cccs2)c1 -1.36%
COc1ccc(OC)c(C(=O)c2coc3ccc(OC)cc23)c1 3.61%
CCOc1cc(/C=N/n2cnnc2)c(Br)cc1O -7.39%
Cn1c(=O)c(C(=O)Nc2ncccn2)c(O)c2ccccc21 1.1%
O=C(Cn1nnc2ccccc2c1=O)Nc1cc(C(F)(F)F)ccc1N1CCOCC1 36.2%
O.O.O.O=S(=O)([O-])OC[C@H]1O[C@@H](O[C@]2(COS(=O)(=O)[O-])O[C@H](OS(=O)(=O)[O-])[C@@H](OS(=O)(=O)[O-])[C@@H]2OS(=O)(=O)[O-])[C@H](OS(=O)(=O)[O-])[C@@H](OS(=O)(=O)[O-])[C@@H]1OS(=O)(=O)[O-].[Al] 9.95%
CCCC(NC(=O)c1ccccc1)c1nc2ccccc2n1Cc1ccc(C(=O)OC)o1 (stereo not given) -11.6%
Cn1cccc1C(=O)NC(=O)COC(=O)Cc1coc2ccc3ccccc3c12 31.4%
Cc1ccc2c(NC(=O)C3CC3)cccc2n1 3.59%
COc1ccc(NC(=O)C2CCCN(S(=O)(=O)c3cccc4cccnc34)C2)cc1OC (stereo not given) 6.18%
CCCN1C(=O)C(NS(=O)(=O)c2ccc(N)cc2)(C(F)(F)F)C(C(=O)OC)=C1C (stereo not given) 7.02%
O=C(Cn1nc(Cc2cccnc2)c2ccccc2c1=O)NCC1CCCO1 (stereo not given) -5.72%
Cc1ccnc(N2CCN(C(=O)CSc3nc4ccccc4nc3N3CCCCC3)CC2)c1 6.59%
CC(C)Cn1c(CCC(=O)O)ccc1-c1cccs1 -3.65%
O=C(O)CN(Cc1ccco1)S(=O)(=O)c1ccc(F)cc1 -3.94%
Cn1c(C(=O)N2CCC(C(N)=O)CC2)cc2c(=O)n(C)c3ccccc3c21 8.99%
